Experimental data reported in the supplement of paper PMC10127200.
Structures can show the parent of a compound that is named as a salt.

What was measured:
Assay in all cases: Euclidean distance of Cell Painting phenotypic profile (signed KS, 77 features) to DMSO centroid (dimensionless distance); 5 or 10 uM (library dependent); higher = stronger phenotypic change vs DMSO (phenoactivity)
Conditions in all cases: 48 h
786-O = system: 786-O
How it was run: (§1)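 Phenoactivity is defined as the Euclidean distance from a compound profile to the median vehicle profile. Each profile comprised 77 Harmony features, scored as signed Kolmogorov-Smirnov statistics versus same-plate vehicle wells, then plate-position corrected, correlation-weighted and replicate-averaged at the top dose. Five cancer lines and one healthy fibroblast line were exposed to library compounds for 48 h at 10 or 5 uM (0.1% DMSO final).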

A549 = system: A549
How it was run: as §1

DU145 = system: DU145
How it was run: as §1

FB = system: FB
How it was run: as §1

HEPG2 = system: HEPG2
How it was run: as §1

OVCAR4 = system: OVCAR4
How it was run: as §1

Row | SMILES | Euclidean distance (786-O) | Euclidean distance (A549) | Euclidean distance (DU145) | Euclidean distance (FB) | Euclidean distance (HEPG2) | Euclidean distance (OVCAR4)
1 | O=C(O)/C=C/c1ccc(O)cc1 [p-Coumaric Acid] | 1.47 | 0.995 | 0.894 | 0.846 | 1.05 | 0.854
2 | COc1ccc(-c2ccc3cc(C(=O)O)ccc3c2)cc1C12CC3CC(CC(C3)C1)C2 [Adapalene] | 1.76 | 2.58 | 1.39 | 2.18 | 1.73 | 2.03
3 | CC[C@H]1OC(=O)C[C@@H](O)[C@H](C)[C@@H](O[C@@H]2O[C@H](C)[C@@H](O)[C@H](N(C)C)[C@H]2O)[C@@H](CCN2C[C@H](C)C[C@H](C)C2)C[C@@H](C)C(=O)/C=C/C(C)=C/[C@@H]1CO[C@@H]1O[C@H](C)[C@@H](O)[C@@H](OC)[C@H]1OC [Tilmicosin] | 0.767 | 0.579 | 0.777 | 0.841 | 1.09 | 0.801
4 | O=c1cc(N2CCOCC2)oc2c(-c3ccccc3)cccc12 | 1.73 | 1.09 | 1.16 | 1.79 | 1.66 | 2.16
5 | CC1=C[C@H](O)CC(C)(C)[C@H]1/C=C/C(C)=C/C=C/C(C)=C/C=C/C=C(C)/C=C/C=C(C)/C=C/C1=C(C)C[C@@H](O)CC1(C)C [lutein] | 0.901 | 0.452 | 1.78 | 0.947 | 1.18 | 1
6 | NCCc1c[nH]cn1 [Histamine Phosphate] | 1.2 | 0.956 | 1.77 | 1.25 | 1.23 | 1.04
7 | N=C(NOCC(O)CN1CCCCC1)c1cccnc1 (stereo not drawn) | 1.13 | 0.912 | 1.06 | 1.33 | 0.604 | 1.05
8 | COc1ccc2cc(C(=O)O)ccc2c1 [6-Methoxy-2-naphthoic acid] | 0.861 | 0.63 | 0.683 | 1.15 | 0.634 | 1.19
9 | CCCc1nn(C)c2c(=O)[nH]c(-c3cc(S(=O)(=O)N4CCN(C)CC4)ccc3OCC)nc12 [Sildenafil Mesylate] | 1.12 | 0.763 | 0.989 | 1 | 0.692 | 0.995
10 | CC(C)NCC(O)COc1cccc2[nH]ccc12 (stereo not drawn) [Pindolol] | 0.941 | 0.858 | 0.721 | 1.06 | 0.588 | 0.895
11 | Cc1nc(C)c(C)nc1C [Ligustrazine hydrochloride] | 0.557 | 0.605 | 0.684 | 0.693 | 0.523 | 0.693
12 | CNC[C@@H](O)c1ccc(O)c(O)c1 [L-Adrenaline] | 1.4 | 0.654 | 0.94 | 1.3 | 0.928 | 0.954
13 | COc1cc(F)c(C(C)C)cc1-c1ccc(C(F)(F)F)cc1CN1C(=O)O[C@H](c2cc(C(F)(F)F)cc(C(F)(F)F)c2)[C@@H]1C [Anacetrapib (MK-0859)] | 0.703 | 0.903 | 1.12 | 0.869 | 1.84 | 0.709
14 | Cc1ccc(Cl)c(Nc2ccccc2C(=O)O)c1Cl [Meclofenamate Sodium] | 1.09 | 1.34 | 1.66 | 1.48 | 0.74 | 1.94
15 | COC(=O)N[C@H](C(=O)N[C@@H](Cc1ccccc1)[C@@H](O)CN(Cc1ccc(-c2ccccn2)cc1)NC(=O)[C@@H](NC(=O)OC)C(C)(C)C)C(C)(C)C [Atazanavir Sulfate] | 1.01 | 0.58 | 0.637 | 0.614 | 0.837 | 1.55
16 | CN(C)C/C=C/C(=O)Nc1cc2c(Nc3ccc(F)c(Cl)c3)ncnc2cc1O[C@H]1CCOC1 [Afatinib (BIBW2992) Dimaleate] | 4.65 | 3.63 | 5.93 | 5.45 | 4.62 | 4.49
17 | Cc1cc(=O)n(-c2ccccc2)n1C [Antipyrine] | 1.52 | 0.45 | 1.03 | 1.42 | 0.888 | 0.707
18 | Cc1cnc(NC(=O)Nc2cc(Br)c(C)cc2OC[C@@H]2CNCCO2)cn1 | 2.52 | 1.52 | 1.04 | 1.52 | 2.15 | 3.62
19 | CN1CCN(C2=Nc3cc(Cl)ccc3Nc3ccccc32)CC1 [Clozapine] | 1.75 | 1.56 | 1.21 | 0.901 | 1.03 | 1.34
20 | O=c1[nH]cnc2nc[nH]c12 [Hypoxanthine] | 1.19 | 1.2 | 1.16 | 1.66 | 0.856 | 2.43
21 | Nc1nc(O)c2ncn(CCC(CO)CO)c2n1 [Penciclovir] | 0.815 | 0.334 | 0.816 | 0.496 | 0.404 | 1.17
22 | COCCNCCc1cccc(Nc2ncc3c(n2)-c2ccccc2[C@H](c2ccccc2F)C3)c1 [Derazantinib(ARQ-087)] | 6.37 | 4.25 | 5.6 | 3.69 | 4.56 | 4
23 | C/C(=C\C(=O)OCCCCCCCCC(=O)O)C[C@@H]1OC[C@H](C[C@@H]2O[C@H]2[C@@H](C)[C@H](C)O)[C@@H](O)[C@H]1O [Mupirocin] | 1.8 | 0.693 | 0.636 | 0.92 | 0.693 | 1.35
24 | COc1cc(O)c2c(c1)oc(=O)c1c3cc(O)c(O)cc3oc21 [Wedelolactone] | 1.08 | 1.94 | 1.02 | 2.37 | 2.5 | 2.37

Row | SMILES | Euclidean distance (786-O) | Euclidean distance (A549) | Euclidean distance (DU145) | Euclidean distance (FB) | Euclidean distance (HEPG2) | Euclidean distance (OVCAR4)
25 | COc1cc(OC)c(C(=O)CCCN2CCCC2)c(OC)c1 [Buflomedil HCl] | 1.46 | 1.05 | 0.962 | 1.04 | 0.715 | 1.18
26 | c1ccc2c(c1)CCCC2C1=NCCN1 (stereo not drawn) [Tetryzoline] | 1.41 | 0.369 | 0.804 | 1.09 | 0.572 | 0.896
27 | O=C(Nc1cccc(C2=NCCN2)c1)Nc1cccc(C2=NCCN2)c1 [Imidocarb dipropionate] | 1.26 | 1.66 | 1.76 | 1.4 | 1.23 | 1.75
28 | CCN(CC)CC(=O)Nc1c(C)cccc1C [Lidocaine hydrochloride] | 0.709 | 0.8 | 0.919 | 0.862 | 0.656 | 1.35
29 | C[C@]1(c2nc3c(C(N)=O)cccc3[nH]2)CCCN1 [Veliparib (ABT-888)] | 1.29 | 1 | 0.896 | 1.35 | 0.938 | 1.16
30 | O=C(O)CCNC(=O)c1ccc(/N=N/c2ccc(O)c(C(=O)O)c2)cc1 [Balsalazide disodium] | 0.73 | 0.808 | 0.796 | 0.76 | 0.576 | 0.971
31 | CCCCCOC(=O)Nc1nc(=O)n([C@@H]2O[C@H](C)[C@@H](O)[C@H]2O)cc1F [Capecitabine] | 1.77 | 0.754 | 1.15 | 0.899 | 0.821 | 1.23
32 | O=C(Nc1ccccc1)c1ccccc1O [Salicylanilide] | 0.807 | 0.631 | 0.393 | 0.532 | 0.798 | 0.892
33 | O=C(/C=C\n1cnc(-c2cc(C(F)(F)F)cc(C(F)(F)F)c2)n1)N1CC(F)(F)C1 | 3.83 | 3.69 | 3.2 | 2.48 | 3.62 | 4
34 | COC(=O)Nc1nc2cc(C(=O)c3cccs3)ccc2[nH]1 [Nocodazole] | 2.96 | 2.51 | 3.43 | 2.56 | 2.58 | 3.08
35 | CC(=O)Nc1nc2c(Oc3cc(-c4ccc(C(F)(F)F)cc4)ncn3)cccc2s1 | 0.826 | 0.619 | 0.706 | 0.556 | 0.84 | 0.981
36 | Cc1coc2c1C(=O)C(=O)c1c-2ccc2c1CCCC2(C)C [Tanshinone IIA] | 1.26 | 2.73 | 0.982 | 1.04 | 1.54 | 1.36
37 | COc1cc2nccc(Oc3ccc(NC(=O)C4(C(=O)Nc5ccc(F)cc5)CC4)cc3)c2cc1OC | 2.21 | 2.82 | 1.36 | 3.32 | 2.4 | 3.08
38 | CCOc1ccc(Cc2cc([C@@H]3O[C@H](CO)[C@@H](O)[C@H](O)[C@H]3O)ccc2Cl)cc1 [Dapagliflozin propanediol monohydrate] | 1.02 | 0.644 | 1.02 | 0.967 | 0.649 | 0.832
39 | O=C(O[C@@H]1Cc2c(O)cc(O)cc2O[C@@H]1c1cc(O)c(O)c(O)c1)c1cc(O)c(O)c(O)c1 [(-)-Epigallocatechin Gallate] | 0.998 | 0.875 | 1.33 | 1.39 | 1.17 | 0.757
40 | C[C@H]1CO[C@@H]2Cn3cc(C(=O)NCc4ccc(F)cc4F)c(=O)c(O)c3C(=O)N12 | 1.14 | 1.26 | 0.669 | 0.944 | 0.626 | 0.809
41 | O=S(=O)(c1ccccc1)N(CC(F)(F)F)c1ccc(C(O)(C(F)(F)F)C(F)(F)F)cc1 | 1.13 | 1.85 | 1.07 | 1.62 | 2.12 | 1.43
42 | Cc1[nH]c(=O)c(C#N)cc1-c1ccc2nccn2c1 [Olprinone] | 1.08 | 1.07 | 0.61 | 1.08 | 0.547 | 1.11
43 | O=C1CC2(CCCC2)CC(=O)N1CCCCN1CCN(c2ncccn2)CC1 [Buspirone HCl] | 0.547 | 0.965 | 0.869 | 0.994 | 0.61 | 1.32
44 | COc1c(N2C[C@@H]3CCCN[C@@H]3C2)c(F)cc2c(=O)c(C(=O)O)cn(C3CC3)c12 [Moxifloxacin] | 1.32 | 0.519 | 0.919 | 1.06 | 0.804 | 0.918
45 | O=C1c2c(O)ccc(O)c2C(=O)c2c(NCCNCCO)ccc(NCCNCCO)c21 [Mitoxantrone 2HCl] | 5.6 | 5.26 | 4.77 | 7.28 | 5.09 | 5.15
46 | Nc1cccc2c1CN(C1CCC(=O)NC1=O)C2=O (stereo not drawn) [Lenalidomide (CC-5013)] | 1.74 | 1.2 | 0.79 | 1.03 | 0.639 | 1.15
47 | N[C@@H](Cc1cc(I)c(Oc2ccc(O)c(I)c2)c(I)c1)C(=O)O [Liothyronine Sodium] | 0.896 | 0.796 | 0.838 | 1.56 | 1.41 | 0.927
48 | Cc1cccc(Nc2ccccc2C(=O)O)c1C [Mefenamic Acid] | 0.733 | 0.521 | 0.8 | 1.14 | 0.673 | 0.64
